Measurements: PubChem BioAssay AID1159580 (chemical genetic matrix, 2015)
In all, about 5,500 compounds went through this assay and about 2,000 (36%) were called active. Inconclusive results (about 18%) are left out. No stated cut-off is given here; in the data, active means normalized growth mostly below about 0.91 (no sharp cut-off); inconclusive means no clear call, values can overlap the other calls; inactive means mostly above about 0.92. The list shows a part of the results.

Assay: chemical genetic growth profiling, strain panel (AID 1159580);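 further: tested at 20 µM; growth read once vehicle control cultures reached saturation at 30 °C; 1 = growth at the plate median or of vehicle wells; lower values mean less growth of the strain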
Conditions: growth OD

Measured: normalized growth

Cc1cc(C)cc(OCC2CNC(=O)O2)c1 (configuration not stated)
inactive: S. cerevisiae deletion strains, locus YJR075W, strain HOC1, active compounds read low 1.01 | S. cerevisiae deletion strains, locus YKL009W, strain mrt4, active compounds read low 1.02 | S. cerevisiae deletion strains, locus YKL068W, active compounds read low 1.02 | S. cerevisiae deletion strains, locus YKL085W, strain MDH1 (second series), active compounds read low 1.01 | S. cerevisiae deletion strains, locus YKL085W, strain MDH1, active compounds read low 1.01 | S. cerevisiae deletion strains, locus YKL160W, strain elf1, active compounds read low 0.973 | S. cerevisiae deletion strains, locus YKL190W, strain CNB1, active compounds read low 1.01 | S. cerevisiae deletion strains, locus YKR001C, strain vps1, active compounds read low 1.01 | S. cerevisiae deletion strains, locus YKR026C, strain gcn3, active compounds read low 0.978 | S. cerevisiae deletion strains, locus YKR091W, strain srl3, active compounds read low 0.985 | S. cerevisiae deletion strains, locus YLL001W, strain dnm1, active compounds read low 0.976 | S. cerevisiae deletion strains, locus YLL026W, active compounds read low 0.988 | S. cerevisiae deletion strains, locus YLL041C, strain sdh2, active compounds read low 0.972 | S. cerevisiae deletion strains, locus YLR027C, strain aat2, active compounds read low 0.985 | S. cerevisiae deletion strains, locus YLR039C, strain RIC1, active compounds read low 1.04 | S. cerevisiae deletion strains, locus YLR058C, strain SHM2, active compounds read low 1.01 | S. cerevisiae deletion strains, locus YLR102C, strain apc9, active compounds read low 1.02 | S. cerevisiae deletion strains, locus YLR113W, strain HOG1, active compounds read low 1.03 | S. cerevisiae deletion strains, locus YLR221C, strain rsa3, active compounds read low 0.966 | S. cerevisiae deletion strains, locus YLR258W, strain gsy2, active compounds read low 0.981 | S. cerevisiae deletion strains, locus YLR262C, strain YPT6 (second series), active compounds read low 0.962 | S. cerevisiae deletion strains, locus YLR262C, strain YPT6, active compounds read low 1.07 | S. cerevisiae deletion strains, locus YLR268W, strain sec22, active compounds read low 1.01 | S. cerevisiae deletion strains, locus YLR320W, strain mms22, active compounds read low 0.978 | S. cerevisiae deletion strains, locus YLR330W, strain CHS5, active compounds read low 1.01 | S. cerevisiae deletion strains, locus YLR342W, strain FKS1 (second series), active compounds read low 1.02 | S. cerevisiae deletion strains, locus YLR342W, strain FKS1, active compounds read low 0.982 | S. cerevisiae deletion strains, locus YLR357W, strain rsc2, active compounds read low 1.01 | S. cerevisiae deletion strains, locus YLR370C, strain arc18, active compounds read low 0.963 | S. cerevisiae deletion strains, locus YLR371W, strain rom2, active compounds read low 1.02 | S. cerevisiae deletion strains, locus YLR384C, strain iki3, active compounds read low 0.973 | S. cerevisiae deletion strains, locus YLR418C, strain cdc73, active compounds read low 1.02 | S. cerevisiae deletion strains, locus YML016C, strain PPZ1, active compounds read low 1.01 | S. cerevisiae deletion strains, locus YML032C, strain rad52, active compounds read low 1.02 | S. cerevisiae deletion strains, locus YML120C, strain ndi1, active compounds read low 0.984 | S. cerevisiae deletion strains, locus YML124C, strain tub3, active compounds read low 1 | S. cerevisiae deletion strains, locus YMR058W, strain fet3, active compounds read low 0.95 | S. cerevisiae deletion strains, locus YMR078C, strain ctf18, active compounds read low 1.02 | S. cerevisiae deletion strains, locus YMR125W, strain sto1, active compounds read low 0.979 | S. cerevisiae deletion strains, locus YMR129W, active compounds read low 0.984 | S. cerevisiae deletion strains, locus YMR205C, strain PFK2, active compounds read low 0.97 | S. cerevisiae deletion strains, locus YMR223W, strain ubp8, active compounds read low 1.02 | S. cerevisiae deletion strains, locus YMR231W, strain pep5, active compounds read low 0.964 | S. cerevisiae deletion strains, locus YMR263W, strain SAP30, active compounds read low 1.01 | S. cerevisiae deletion strains, locus YMR307W, strain GAS1, active compounds read low 1.03 | S. cerevisiae deletion strains, locus YNL067W, strain RPL9B, active compounds read low 1.02 | S. cerevisiae deletion strains, locus YNL071W, strain lat1, active compounds read low 0.983 | S. cerevisiae deletion strains, locus YNL128W, strain TEP1, active compounds read low 1.01 | S. cerevisiae deletion strains, locus YNL153C, strain GIM3, active compounds read low 1 | S. cerevisiae deletion strains, locus YNL183C, strain NPR1, active compounds read low 0.98 | S. cerevisiae deletion strains, locus YNL209W, strain ssb2, active compounds read low 0.969 | S. cerevisiae deletion strains, locus YNL233W, strain BNI4, active compounds read low 1 | S. cerevisiae deletion strains, locus YNL248C, strain rpa49, active compounds read low 0.976 | S. cerevisiae deletion strains, locus YNL250W, strain rad50, active compounds read low 1.02 | S. cerevisiae deletion strains, locus YNL271C, strain bni1, active compounds read low 1.02 | S. cerevisiae deletion strains, locus YNL298W, strain CLA4, active compounds read low 1.02 | S. cerevisiae deletion strains, locus YNL307C, strain MCK1, active compounds read low 1.01 | S. cerevisiae deletion strains, locus YNL322C, strain KRE1 (second series), active compounds read low 0.975 | S. cerevisiae deletion strains, locus YNL322C, strain KRE1, active compounds read low 1.01 | S. cerevisiae deletion strains, locus YNR049C, strain mso1, active compounds read low 0.983 | S. cerevisiae deletion strains, locus YNR052C, strain pop2, active compounds read low 1.02 | S. cerevisiae deletion strains, locus YOL006C, strain TOP1, active compounds read low 1.03 | S. cerevisiae deletion strains, locus YOL012C, strain htz1 1.42 | S. cerevisiae deletion strains, locus YOL147C, strain pex11, active compounds read low 1.01 | S. cerevisiae deletion strains, locus YOR001W, strain rrp6, active compounds read low 0.984 | S. cerevisiae deletion strains, locus YOR061W, strain CKA2, active compounds read low 1.01 | S. cerevisiae deletion strains, locus YOR069W, strain VPS5, active compounds read low 1.02 | S. cerevisiae deletion strains, locus YOR070C, strain gyp1, active compounds read low 0.969 | S. cerevisiae deletion strains, locus YOR080W, strain dia2, active compounds read low 0.991 | S. cerevisiae deletion strains, locus YOR083W, strain WHI5, active compounds read low 0.986 | S. cerevisiae deletion strains, locus YOR106W, strain vam3, active compounds read low 0.978 | S. cerevisiae deletion strains, locus YOR136W, strain idh2, active compounds read low 1.01 | S. cerevisiae deletion strains, locus YOR144C, strain elg1, active compounds read low 1.01 | S. cerevisiae deletion strains, locus YOR184W, strain ser1, active compounds read low 1.03 | S. cerevisiae deletion strains, locus YOR231W, strain MKK1, active compounds read low 1.05 | S. cerevisiae deletion strains, locus YOR265W, strain rbl2, active compounds read low 0.975 | S. cerevisiae deletion strains, locus YOR270C, strain vph1, active compounds read low 0.939 | S. cerevisiae deletion strains, locus YOR290C, strain snf2, active compounds read low 0.982 | S. cerevisiae deletion strains, locus YOR316C, strain cot1, active compounds read low 1.02 | S. cerevisiae deletion strains, locus YPL051W, strain arl3, active compounds read low 0.979 | S. cerevisiae deletion strains, locus YPL055C, strain LGE1, active compounds read low 1.02 | S. cerevisiae deletion strains, locus YPL078C, strain atp4, active compounds read low 0.973 | S. cerevisiae deletion strains, locus YPL106C, strain sse1, active compounds read low 0.969 | S. cerevisiae deletion strains, locus YPL240C, strain hsp82, active compounds read low 0.979 | S. cerevisiae deletion strains, locus YPL241C, strain CIN2, active compounds read low 1.01 | S. cerevisiae deletion strains, locus YPL256C, strain CLN2, active compounds read low 1.1 | S. cerevisiae deletion strains, locus YPR119W, strain clb2, active compounds read low 1.01 | S. cerevisiae deletion strains, locus YPR141C, strain kar3, active compounds read low 1.02 | S. cerevisiae deletion strains, locus YPR163C, strain tif3, active compounds read low 1.01 | S. cerevisiae deletion strains, locus YPR167C, strain met16, active compounds read low 1.01 | S. cerevisiae deletion strains, strain wtn01, active compounds read low 1.01 | S. cerevisiae strains, strain wild type, active compounds read low 1.01
